# Source: PubChem BioAssay (NCATS)
# Inconclusive results are not listed. A number with no mark means an inactive call. Active and inactive are the calls of the source. Calls come from the whole dose curve; as a rule, active = well fitted inhibition curve with a large enough effect; inconclusive = small, poorly fitted or top-dose-only effect; inactive = flat fitted curve, though single readings scatter.
# Tested on: HEK293
# Assay: Cytotoxic Profiling of Annotated Libraries Using Quantitative High-Throughput Screening (AID 1296008); note: nearly all actives have a fitted effect of over 60% in size
# Details: Five cell lines viability, CellTiter-Glo ATP luminescence, 48-72 h; max response: active compounds read low
# Outline: (§1)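 Compounds were pin-transferred onto cells and incubated 48 or 72 hr at 37 degree Celsius, 95% humidity. CellTiter-Glo was added, plates sat 10 min at room temperature, then ATP-coupled luminescence was imaged as the viability read-out.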
# % is set by controls: 0 for no effect and ±100 for the full control effect.
row,Structure (SMILES),max response
1,CC(C)[C@](O)(c1ccc2cc(OC(F)F)c(OC(F)F)cc2c1)c1cn[nH]n1,-21.3%
2,C/C=C1/[C@H](O[C@@H]2O[C@H](CO)[C@@H](O)[C@H](O)[C@H]2O)OC=C(C(=O)OC)[C@H]1CC(=O)OCCc1ccc(OC(=O)C[C@@H]2C(C(=O)OC)=CO[C@@H](O[C@@H]3O[C@H](CO)[C@@H](O)[C@H](O)[C@H]3O)/C2=C/C)cc1,-1.34%
3,C/C(=C/CO)CC[C@H]1[C@]2(C)C[C@H](O)CC(C)(C)[C@H]2CC[C@]1(C)O,4.37%
4,C[C@@H]1O[C@@H](O[C@@H]2\C=C/C=C\C=C/C=C\C[C@H](C)OC(=O)/C=C\[C@H]3O[C@@H]3C[C@H](O)C[C@]3(O)C[C@@H](O)[C@@H](C(=O)O)[C@H](C2)O3)[C@H](O)[C@H](N)[C@@H]1O,3.56%
5,COc1cc(C)c(C(=O)O[C@@H]2[C@H](O)[C@@H](CO)O[C@H]2n2ccc(=O)[nH]c2=O)c(OC)c1,3.08%
6,C=C(CCO)C(=O)OCC1OCC(OC(=O)C(=C)CCO[C@@H]2O[C@H](CO)[C@@H](O)[C@H](O)[C@H]2O)C(O)C1O (some centres undefined),0.294%
7,COc1ccc(/C=C/C(=O)N2CCCC2)cc1,2.31%
8,C[C@@H]1O[C@@H](OC[C@H]2O[C@@H](OCc3ccccc3)[C@H](O)[C@@H](O)[C@@H]2O)[C@H](O)[C@H](O)[C@H]1O,-5.01%
9,CC(=O)O[C@@H]1C=C2[C@H](CC[C@@]3(C)[C@@]2(O)CC[C@H]2Cc4c([nH]c5ccccc45)[C@@]23C)O[C@@H]1C(C)(C)O,-5.86%
10,Cc1cc(Cn2cnc3c2CC(C(=O)O)N(C(=O)C(c2ccccc2)c2ccccc2)C3)ccc1N(C)C (centres undefined),-1.68%

# Tested on: HaCat
# Assay: as above
# Details: Five cell lines viability, CellTiter-Glo ATP luminescence, 48-72 h; max response: active compounds read low
# Outline: as §1
row,Structure (SMILES),outcome
1,COc1cccc(Cn2ncc3c4sc(S(C)=O)cc4n(C)c3c2=O)c1 (centres undefined),inactive
2,CC(C)CC(=O)O[C@@H]1O[C@H](CO)[C@@H](O[C@H]2O[C@H](C)[C@@H](N[C@H]3C=C(CO)[C@@H](O[C@H]4O[C@H](CO)[C@@H](O[C@H]5O[C@H](CO)[C@@H](O[C@H]6O[C@H](CO)[C@@H](O)[C@H](O)[C@H]6O)[C@H](O)[C@H]5O)[C@H](O)[C@H]4O)[C@H](O)[C@H]3O)[C@H](O)[C@H]2O)[C@H](O)[C@H]1O,inactive
3,COc1ccc(C2COc3cc(O)ccc3C2)c(O)c1OC (centres undefined),inactive
4,CCN1CCN(C(=O)N[C@@H](C(=O)N[C@@H]2C(=O)N3[C@@H]2SC(C)(C)[C@@H]3C(=O)O)c2ccccc2)C(=O)C1=O,inactive
5,COc1ccc(/C=C/C(N)=O)cc1OC,inactive
6,N[C@@H](CC(=O)Nc1ccc(Oc2cc(F)c(F)cc2Br)cc1)C(=O)O,inactive
7,COc1cc(O)cc2c1C(=O)OC(C)C2 (centres undefined),inactive
8,COc1cc(/C=C/C(=O)O[C@@H]2C[C@](O)(C(=O)O)C[C@@H](O)[C@H]2O)ccc1O,inactive
9,Cc1cn(C[C@H](N)C(=O)O)c(=O)n(Cc2ccsc2C(=O)O)c1=O,inactive
10,CC(O)C1CCC2C3CCC4CC(OC5OC(C(=O)O)C(O)C(O)C5O)CCC4(C)C3CCC12C (centres undefined),inactive
11,C/C=C1/[C@H](O[C@@H]2O[C@H](CO)[C@@H](O)[C@H](O)[C@H]2O)OC=C2C(=O)O[C@@H]3C[C@@H](C(C)CO)[C@H](COC(=O)C[C@H]21)[C@H]3C (some centres undefined),inactive
12,COc1ccc(NC(=O)c2ccc(-c3ccc(C(N)=O)cc3C)cc2)cc1N1CCN(C)CC1,inactive
13,Cc1cccc(-c2nn3c(c2-c2ccnc4ccc(C(N)=O)cc24)CCC3)n1,inactive
14,CC1(C)CC[C@]2(C(=O)OC3OC(CO)C(O)C(O)C3O)CC[C@]3(C)C(=CCC4[C@@]5(C)C[C@@H](O)[C@H](OC6OC(C(=O)O)C(O)C(O)C6O)C(C)(C)C5CC[C@]43C)[C@@H]2C1 (some centres undefined),inactive
15,O=C(NCC(=O)N1CCCC1)Nc1ccc2ccccc2c1,inactive
16,O=C(c1c2ccccc2cc2ccccc12)N1CCC(N2CCC[C@@H](C(=O)N3CCOCC3)C2)CC1,inactive
17,CC(C)c1ccc2c(c1)C(O)CC1C(C)(CO)CCCC21C (centres undefined),inactive
18,C=CCc1cc(OC)c(OC(C)C(O)c2ccc(O)c(OC)c2)c(OC)c1 (centres undefined),inactive
19,COc1cc(O)cc(O[C@@H]2O[C@H](CO)[C@@H](O[C@@H]3OC[C@](O)(CO)[C@H]3O)[C@H](O)[C@H]2O)c1OC,inactive
20,CC1(C)COC(=O)[C@@H]1O[C@@H]1O[C@H](CO)[C@@H](O)[C@H](O)[C@H]1O,inactive

row,Structure (SMILES),outcome
1,C[C@@H]1O[C@@H](O[C@H]2[C@@H]3C=CO[C@@H](O[C@@H]4O[C@H](CO)[C@@H](O)[C@H](O)[C@H]4O)[C@@H]3[C@@]3(CO)O[C@@H]23)[C@H](O)[C@H](O)[C@H]1OC(=O)/C=C/c1ccc(O)cc1,inactive
2,Cc1c(NC(=O)N2CCOCC2)ccc2c1c1ccccc1n2C(C)C,inactive
3,COC(=O)C1=COC(OC2OC(CO)C(O)C(O)C2O)C2C(COC(=O)/C=C/c3ccc(O)c(O)c3)C(O)C(O)C12 (centres undefined),inactive
4,O=C(OC[C@H]1O[C@H](O[C@]2(CO)O[C@H](CO)[C@@H](O)[C@@H]2O)[C@H](O)[C@@H](O)[C@@H]1O)c1ccc(O)cc1,inactive
5,C=CC(C)(O)C1CC2C3(C)CCCC(C)(C)C3C(O)C(O)C2(C)O1 (centres undefined),inactive
6,CC1CC(=O)[C@]2(O)C(C(=O)OCCc3ccc(O)c(O)c3)=CO[C@@H](O[C@@H]3O[C@H](CO)[C@@H](O)[C@H](O)[C@H]3O)[C@H]12 (some centres undefined),inactive
7,COc1cc(O)cc2c1C(=O)OC(C)CCCCCCC2 (centres undefined),inactive
8,C=C(C)[C@H]1CC[C@]2(C(=O)O)CC[C@]3(C)C(CCC4[C@@]5(C)CCC(=O)C(C)(C)C5CC[C@]43C)C12 (some centres undefined),inactive
9,OCC1OC(Oc2cc(O)cc(/C=C/c3ccc(OC4OC(CO)C(O)C(O)C4O)cc3O)c2)C(O)C(O)C1O (centres undefined),inactive
10,CC(C)[C@](O)(c1ccc2cc(OC(F)F)c(OC(F)F)cc2c1)c1cn[nH]n1,inactive
11,C/C=C1/[C@H](O[C@@H]2O[C@H](CO)[C@@H](O)[C@H](O)[C@H]2O)OC=C(C(=O)OC)[C@H]1CC(=O)OCCc1ccc(OC(=O)C[C@@H]2C(C(=O)OC)=CO[C@@H](O[C@@H]3O[C@H](CO)[C@@H](O)[C@H](O)[C@H]3O)/C2=C/C)cc1,inactive
12,C/C(=C/CO)CC[C@H]1[C@]2(C)C[C@H](O)CC(C)(C)[C@H]2CC[C@]1(C)O,inactive
13,C[C@@H]1O[C@@H](O[C@@H]2\C=C/C=C\C=C/C=C\C[C@H](C)OC(=O)/C=C\[C@H]3O[C@@H]3C[C@H](O)C[C@]3(O)C[C@@H](O)[C@@H](C(=O)O)[C@H](C2)O3)[C@H](O)[C@H](N)[C@@H]1O,inactive
14,COc1cc(C)c(C(=O)O[C@@H]2[C@H](O)[C@@H](CO)O[C@H]2n2ccc(=O)[nH]c2=O)c(OC)c1,inactive
15,C=C(CCO)C(=O)OCC1OCC(OC(=O)C(=C)CCO[C@@H]2O[C@H](CO)[C@@H](O)[C@H](O)[C@H]2O)C(O)C1O (some centres undefined),inactive
16,COc1ccc(/C=C/C(=O)N2CCCC2)cc1,inactive
17,C[C@@H]1O[C@@H](OC[C@H]2O[C@@H](OCc3ccccc3)[C@H](O)[C@@H](O)[C@@H]2O)[C@H](O)[C@H](O)[C@H]1O,inactive
18,CC(=O)O[C@@H]1C=C2[C@H](CC[C@@]3(C)[C@@]2(O)CC[C@H]2Cc4c([nH]c5ccccc45)[C@@]23C)O[C@@H]1C(C)(C)O,inactive
19,Cc1cc(Cn2cnc3c2CC(C(=O)O)N(C(=O)C(c2ccccc2)c2ccccc2)C3)ccc1N(C)C (centres undefined),inactive
